Among the test systems are NCI-H23 lung; NCI-H226 lung; NCI-H322M lung; HOP-62 NSCLC; NCI-H460 lung; HOP-92 NSCLC; NCI-H522 lung; A549/ATCC NSCLC; 786-0 renal; COLO 205 colon; DU-145 prostate; K-562 leukemia; MALME-3M melanoma; MDA-MB-231 breast; RXF 393 renal; SF-268 CNS; SF-295 CNS; SF-539 CNS; UACC-257 melanoma; M14 melanoma.
Test in all cases: NCI-60 one-dose screen, 48 h (100 = growth as untreated, 0 = no growth, -100 = all killed)
Common to all, as to settings: 10 µM unless noted

Structures are written as SMILES. About 83,000 compounds went through this panel and 20% of them were active in at least one assay; those are over-represented in the sample as a whole.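 Plates (96-well) were seeded with cells, treated with compound at one concentration, and incubated for 48 hours before percent growth was determined.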 Unmarked numbers belong to inactive results. Calls of active or inactive are those of the source. The calls were made as follows: active = growth percent below 10; inactive = the rest.

Results on eight compounds are retold here after PubChem BioAssay (NCI).

Take `Cc1ccc2c(c1)Nc1ccc(C)cc1C2(C)C`: the growth was 94.9% in the assay on NCI-H23 lung; 98.3% in the assay with NCI-H226 lung; 114% in the assay with NCI-H322M lung; 78.9% with HOP-62 NSCLC; 109% in the assay on NCI-H460 lung; 81.1% in the assay with HOP-92 NSCLC. The growth in the assay on NCI-H522 lung is 68%; in the assay on A549/ATCC NSCLC, 93.1%; in the assay on 786-0 renal, 84.7%; in the assay on COLO 205 colon, 84.3%; in the assay on DU-145 prostate, 107%; with K-562 leukemia, 97.4%. The growth in the assay on MALME-3M melanoma is 98.9%; in the assay with MDA-MB-231 breast, 114%; in the assay on RXF 393 renal it was 101%; in the assay with SF-268 CNS it was 105%; with SF-295 CNS, 101%; with SF-539 CNS, 95.7%. Also, the growth in the assay on UACC-257 melanoma is 110%; in the assay with M14 melanoma, 98.2%.

For `CCCCCCCCCCCCCCCCNc1ccccc1`, the growth in the assay with NCI-H23 lung was 102%; with NCI-H226 lung, 99.8%; with NCI-H322M lung, 83.8%; in the assay with HOP-62 NSCLC it was 105%; in the assay on NCI-H460 lung, 105%; in the assay on HOP-92 NSCLC it was 97.7%. The growth in the assay with NCI-H522 lung is 64.6%; with A549/ATCC NSCLC it was 59.7%; in the assay on 786-0 renal it was 81.4%; in the assay with COLO 205 colon, 113%; in the assay on DU-145 prostate, 107%; in the assay with K-562 leukemia, 79.8%. Moreover, the growth in the assay on MALME-3M melanoma was 114%; in the assay on MDA-MB-231 breast, 104%; with RXF 393 renal, 110%; in the assay with SF-268 CNS it was 86.6%; in the assay on SF-295 CNS, 102%; in the assay on SF-539 CNS, 97.1%. The results for the growth in the assay with UACC-257 melanoma and in the assay on M14 melanoma were 82.3% and 106%, respectively.

`O=S(c1ccccc1)c1ccc2nnnn2n1` (stereo not given): the growth in the assay on NCI-H23 lung was 100%; with NCI-H226 lung, 103%; with NCI-H322M lung, 98.7%; in the assay with HOP-62 NSCLC, 108%; in the assay with NCI-H460 lung it was 103%; in the assay on HOP-92 NSCLC, 101%. Moreover, the growth is -17.6% (active) with NCI-H522 lung; 99.9% in the assay on A549/ATCC NSCLC; 104% in the assay with 786-0 renal; 98% in the assay with COLO 205 colon; 105% with DU-145 prostate; -9.22% (active) with K-562 leukemia. The growth was 103% with MALME-3M melanoma; 104% in the assay with MDA-MB-231 breast; 117% with RXF 393 renal; 97.1% with SF-268 CNS; 102% in the assay on SF-295 CNS; 102% with SF-539 CNS. Also, the growth is 99.6% with UACC-257 melanoma and 99% with M14 melanoma.

Take `Oc1ccccc1/C=N/c1ccccn1`: the growth is 220% in the assay on NCI-H23 lung; 107% with NCI-H226 lung; 132% with NCI-H322M lung; 112% with HOP-62 NSCLC; 112% in the assay on NCI-H460 lung; 76.9% with HOP-92 NSCLC. Further, the growth in the assay on NCI-H522 lung was 92%; in the assay on A549/ATCC NSCLC, 104%; in the assay on 786-0 renal, 158%; in the assay on COLO 205 colon it was 85.7%; in the assay with DU-145 prostate, 129%; in the assay with K-562 leukemia it was 109%. Also, the growth with MALME-3M melanoma is 115%; in the assay on MDA-MB-231 breast, 106%; in the assay with RXF 393 renal it was 107%; with SF-268 CNS, 110%; with SF-295 CNS, 121%; in the assay on SF-539 CNS, 100%. Besides, the growth with UACC-257 melanoma is 91.4%; with M14 melanoma it was 100%.

Turning to `Nc1ncc(-c2ccc3ncnc(Nc4cncc(Cl)c4)c3c2)cn1`, the growth in the assay with NCI-H23 lung was 65.1%; in the assay with NCI-H226 lung it was 55.2%; in the assay on NCI-H322M lung it was 29.8%; in the assay with HOP-62 NSCLC it was 65.6%; in the assay on NCI-H460 lung it was 67.8%; in the assay on HOP-92 NSCLC, -0.664% (active). Besides, the growth in the assay on NCI-H522 lung is 55.5%; with A549/ATCC NSCLC it was 65.4%; in the assay with 786-0 renal it was 65.8%; with COLO 205 colon it was 75.6%; in the assay with DU-145 prostate, 49.7%; with K-562 leukemia, 82.9%. For the same compound, the growth with MALME-3M melanoma was 38.7%; in the assay on MDA-MB-231 breast, 66.5%; in the assay with RXF 393 renal, 60.3%; in the assay with SF-268 CNS, 68.2%; with SF-295 CNS it was 77.2%; in the assay with SF-539 CNS, 78.1%. The growth with UACC-257 melanoma is 82.9%; in the assay on M14 melanoma it was 77.9%.

Turning to `O=C(NCCNc1nccc(-c2c(-c3cccc(O)c3)nc3sccn23)n1)c1cc(N2CCOCC2)cc(C(F)(F)F)c1`, the growth in the assay with NCI-H23 lung is 106%; in the assay with NCI-H226 lung it was 106%; with NCI-H322M lung, 107%; in the assay with HOP-62 NSCLC it was 136%; with NCI-H460 lung it was 96.2%; in the assay on HOP-92 NSCLC, 87.7%. For the same compound, the growth with NCI-H522 lung was 78.6%; in the assay on A549/ATCC NSCLC, 88.6%; in the assay on 786-0 renal, 86.6%; in the assay on COLO 205 colon, 32.7%; with DU-145 prostate, 110%; in the assay with K-562 leukemia, 70.7%. The growth in the assay on MALME-3M melanoma was 3.04% (active); in the assay with MDA-MB-231 breast, 74.1%; with RXF 393 renal, 77.8%; in the assay on SF-268 CNS, 102%; in the assay with SF-295 CNS, 84.4%; with SF-539 CNS, 101%. Also, the growth was 16.7% in the assay on UACC-257 melanoma and 22.4% in the assay on M14 melanoma.

With `CN1CCN(CC(O)COc2c(Br)c(Br)c(Br)c3c2OC(C)(C)C3)CC1` (stereo not given), the growth with NCI-H23 lung is 82.4%; in the assay on NCI-H226 lung it was 99.2%; in the assay on NCI-H322M lung it was 73%; with HOP-62 NSCLC, 16.4%; with NCI-H460 lung, 23%; in the assay with HOP-92 NSCLC, -3.44% (active). For the same compound, the growth in the assay on NCI-H522 lung was 42.6%; in the assay on A549/ATCC NSCLC, 63.6%; with 786-0 renal, 11.8%; with COLO 205 colon, -45.3% (active); with DU-145 prostate, 89.9%; with K-562 leukemia, -16.5% (active). Further, the growth is -36.9% (active) in the assay with MALME-3M melanoma; 49.7% in the assay with MDA-MB-231 breast; 29.4% in the assay with RXF 393 renal; 63.8% with SF-268 CNS; 38.7% in the assay with SF-295 CNS; 58.3% in the assay with SF-539 CNS. For the same compound, the growth with UACC-257 melanoma was 99.9%; with M14 melanoma it was -53.5% (active).

In the case of `CN(C)c1ccc(/C=N/N=C(N)N)cc1`, the growth is 81.2% with NCI-H23 lung; 82.2% with NCI-H226 lung; 99.4% with NCI-H322M lung; 75.3% with HOP-62 NSCLC; 83.2% with NCI-H460 lung; 73.6% in the assay on HOP-92 NSCLC. The growth was 66.7% in the assay on NCI-H522 lung; 70.7% in the assay with A549/ATCC NSCLC; 103% in the assay with 786-0 renal; 54.7% with COLO 205 colon; 92.6% with DU-145 prostate; 40% in the assay with K-562 leukemia. Besides, the growth in the assay with MALME-3M melanoma was 77%; in the assay on MDA-MB-231 breast it was 75.8%; in the assay with RXF 393 renal it was 75.1%; in the assay with SF-268 CNS, 87%; in the assay on SF-295 CNS, 61.4%; in the assay on SF-539 CNS, 90.9%. The values for the growth with UACC-257 melanoma and in the assay on M14 melanoma were 72.4% and 51.2%, respectively.
